Values joined by “and” are separate entries in the source; they are usually repeats but may differ in a detail not shown here. Identical values can stand only once. The campaign covered roughly 5,500 compounds. About 2,000 (36%) were called active. Inconclusive results (about 18%) are left out. No stated cut-off is given here; in the data, active means normalized growth mostly below about 0.91 (no sharp cut-off); inconclusive means no clear call, values can overlap the other calls; inactive means mostly above about 0.92. The list shows a part of the results.
Test: chemical genetic growth profiling, strain panel (AID 1159580);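 further: tested at 20 µM; growth read once vehicle control cultures reached saturation at 30 °C; 1 = growth at the plate median or of vehicle wells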
Conditions: growth OD

Measured: normalized growth

NS(=O)(=O)c1cc2c(cc1Cl)NC(C1CC3C=CC1C3)NS2(=O)=O (stereo unspecified)
inactive: S. cerevisiae deletion strains, locus YJR075W, strain HOC1, stronger effect = lower value 1.02 and 1.01 | S. cerevisiae deletion strains, locus YKL009W, strain mrt4, stronger effect = lower value 0.979 | S. cerevisiae deletion strains, locus YKL068W, stronger effect = lower value 0.995 | S. cerevisiae deletion strains, locus YKL085W, strain MDH1 (second series), stronger effect = lower value 0.946 | S. cerevisiae deletion strains, locus YKL085W, strain MDH1, stronger effect = lower value 0.946 | S. cerevisiae deletion strains, locus YKL160W, strain elf1, stronger effect = lower value 1.01 | S. cerevisiae deletion strains, locus YKL190W, strain CNB1, stronger effect = lower value 0.991 | S. cerevisiae deletion strains, locus YKR001C, strain vps1, stronger effect = lower value 0.997 | S. cerevisiae deletion strains, locus YKR026C, strain gcn3, stronger effect = lower value 0.976 | S. cerevisiae deletion strains, locus YKR091W, strain srl3, stronger effect = lower value 0.989 | S. cerevisiae deletion strains, locus YLL001W, strain dnm1, stronger effect = lower value 0.987 | S. cerevisiae deletion strains, locus YLL026W, stronger effect = lower value 0.988 | S. cerevisiae deletion strains, locus YLL041C, strain sdh2, stronger effect = lower value 0.997 | S. cerevisiae deletion strains, locus YLR027C, strain aat2, stronger effect = lower value 0.995 | S. cerevisiae deletion strains, locus YLR039C, strain RIC1, stronger effect = lower value 0.981 | S. cerevisiae deletion strains, locus YLR058C, strain SHM2, stronger effect = lower value 0.979 | S. cerevisiae deletion strains, locus YLR102C, strain apc9, stronger effect = lower value 0.984 | S. cerevisiae deletion strains, locus YLR113W, strain HOG1, stronger effect = lower value 1.07 | S. cerevisiae deletion strains, locus YLR221C, strain rsa3, stronger effect = lower value 1 | S. cerevisiae deletion strains, locus YLR258W, strain gsy2, stronger effect = lower value 0.98 | S. cerevisiae deletion strains, locus YLR262C, strain YPT6 (second series), stronger effect = lower value 0.999 | S. cerevisiae deletion strains, locus YLR262C, strain YPT6, stronger effect = lower value 0.962 | S. cerevisiae deletion strains, locus YLR268W, strain sec22, stronger effect = lower value 0.973 | S. cerevisiae deletion strains, locus YLR320W, strain mms22, stronger effect = lower value 0.99 | S. cerevisiae deletion strains, locus YLR330W, strain CHS5, stronger effect = lower value 0.989 | S. cerevisiae deletion strains, locus YLR342W, strain FKS1 (second series), stronger effect = lower value 1.1 | S. cerevisiae deletion strains, locus YLR342W, strain FKS1, stronger effect = lower value 0.995 | S. cerevisiae deletion strains, locus YLR357W, strain rsc2, stronger effect = lower value 0.984 | S. cerevisiae deletion strains, locus YLR370C, strain arc18, stronger effect = lower value 0.992 | S. cerevisiae deletion strains, locus YLR371W, strain rom2, stronger effect = lower value 0.995 | S. cerevisiae deletion strains, locus YLR384C, strain iki3, stronger effect = lower value 0.993 | S. cerevisiae deletion strains, locus YLR418C, strain cdc73, stronger effect = lower value 0.961 | S. cerevisiae deletion strains, locus YML016C, strain PPZ1, stronger effect = lower value 0.998 | S. cerevisiae deletion strains, locus YML032C, strain rad52, stronger effect = lower value 1.02 | S. cerevisiae deletion strains, locus YML120C, strain ndi1, stronger effect = lower value 1 | S. cerevisiae deletion strains, locus YML124C, strain tub3, stronger effect = lower value 1 | S. cerevisiae deletion strains, locus YMR058W, strain fet3, stronger effect = lower value 0.996 | S. cerevisiae deletion strains, locus YMR078C, strain ctf18, stronger effect = lower value 0.986 | S. cerevisiae deletion strains, locus YMR125W, strain sto1, stronger effect = lower value 0.973 | S. cerevisiae deletion strains, locus YMR129W, stronger effect = lower value 0.981 | S. cerevisiae deletion strains, locus YMR205C, strain PFK2, stronger effect = lower value 0.951 | S. cerevisiae deletion strains, locus YMR223W, strain ubp8, stronger effect = lower value 1.05 | S. cerevisiae deletion strains, locus YMR231W, strain pep5, stronger effect = lower value 0.992 | S. cerevisiae deletion strains, locus YMR263W, strain SAP30, stronger effect = lower value 0.988 | S. cerevisiae deletion strains, locus YMR307W, strain GAS1, stronger effect = lower value 1.06 and 1 | S. cerevisiae deletion strains, locus YNL067W, strain RPL9B, stronger effect = lower value 1 | S. cerevisiae deletion strains, locus YNL071W, strain lat1, stronger effect = lower value 0.986 | S. cerevisiae deletion strains, locus YNL128W, strain TEP1, stronger effect = lower value 0.94 | S. cerevisiae deletion strains, locus YNL153C, strain GIM3, stronger effect = lower value 0.981 | S. cerevisiae deletion strains, locus YNL175C, strain NOP13, stronger effect = lower value 0.978 | S. cerevisiae deletion strains, locus YNL183C, strain NPR1, stronger effect = lower value 0.978 | S. cerevisiae deletion strains, locus YNL197C, strain WHI3, stronger effect = lower value 0.982 | S. cerevisiae deletion strains, locus YNL209W, strain ssb2, stronger effect = lower value 1 | S. cerevisiae deletion strains, locus YNL224C, strain SQS1, stronger effect = lower value 0.992 | S. cerevisiae deletion strains, locus YNL233W, strain BNI4, stronger effect = lower value 1 | S. cerevisiae deletion strains, locus YNL248C, strain rpa49, stronger effect = lower value 0.999 | S. cerevisiae deletion strains, locus YNL250W, strain rad50, stronger effect = lower value 0.999 | S. cerevisiae deletion strains, locus YNL271C, strain bni1, stronger effect = lower value 1 | S. cerevisiae deletion strains, locus YNL298W, strain CLA4, stronger effect = lower value 0.988 | S. cerevisiae deletion strains, locus YNL307C, strain MCK1, stronger effect = lower value 1.02 | S. cerevisiae deletion strains, locus YNL322C, strain KRE1 (second series), stronger effect = lower value 1 | S. cerevisiae deletion strains, locus YNL322C, strain KRE1, stronger effect = lower value 0.988 | S. cerevisiae deletion strains, locus YNR049C, strain mso1, stronger effect = lower value 0.989 | S. cerevisiae deletion strains, locus YNR052C, strain pop2, stronger effect = lower value 0.987 | S. cerevisiae deletion strains, locus YOL006C, strain TOP1, stronger effect = lower value 1.02 | S. cerevisiae deletion strains, locus YOL012C, strain htz1 1.21 | S. cerevisiae deletion strains, locus YOL147C, strain pex11, stronger effect = lower value 0.993 | S. cerevisiae deletion strains, locus YOR001W, strain rrp6, stronger effect = lower value 0.997 | S. cerevisiae deletion strains, locus YOR061W, strain CKA2, stronger effect = lower value 0.959 | S. cerevisiae deletion strains, locus YOR069W, strain VPS5, stronger effect = lower value 0.995 | S. cerevisiae deletion strains, locus YOR070C, strain gyp1, stronger effect = lower value 0.993 | S. cerevisiae deletion strains, locus YOR080W, strain dia2, stronger effect = lower value 0.993 | S. cerevisiae deletion strains, locus YOR083W, strain WHI5 (second series), stronger effect = lower value 0.989 | S. cerevisiae deletion strains, locus YOR083W, strain WHI5, stronger effect = lower value 1 | S. cerevisiae deletion strains, locus YOR106W, strain vam3, stronger effect = lower value 1 | S. cerevisiae deletion strains, locus YOR136W, strain idh2, stronger effect = lower value 0.998 | S. cerevisiae deletion strains, locus YOR144C, strain elg1, stronger effect = lower value 0.991 | S. cerevisiae deletion strains, locus YOR184W, strain ser1, stronger effect = lower value 1.06 | S. cerevisiae deletion strains, locus YOR231W, strain MKK1, stronger effect = lower value 1.06 | S. cerevisiae deletion strains, locus YOR265W, strain rbl2, stronger effect = lower value 0.999 | S. cerevisiae deletion strains, locus YOR270C, strain vph1, stronger effect = lower value 0.984 | S. cerevisiae deletion strains, locus YOR290C, strain snf2, stronger effect = lower value 1.01 | S. cerevisiae deletion strains, locus YOR316C, strain cot1, stronger effect = lower value 0.98 | S. cerevisiae deletion strains, locus YPL051W, strain arl3, stronger effect = lower value 0.997 | S. cerevisiae deletion strains, locus YPL055C, strain LGE1, stronger effect = lower value 0.977 | S. cerevisiae deletion strains, locus YPL078C, strain atp4, stronger effect = lower value 0.998 | S. cerevisiae deletion strains, locus YPL106C, strain sse1, stronger effect = lower value 0.96 | S. cerevisiae deletion strains, locus YPL240C, strain hsp82, stronger effect = lower value 0.982 | S. cerevisiae deletion strains, locus YPL241C, strain CIN2, stronger effect = lower value 0.981 and 0.988 | S. cerevisiae deletion strains, locus YPL256C, strain CLN2, stronger effect = lower value 1.04 | S. cerevisiae deletion strains, locus YPR119W, strain clb2, stronger effect = lower value 0.996 | S. cerevisiae deletion strains, locus YPR141C, strain kar3, stronger effect = lower value 0.979 | S. cerevisiae deletion strains, locus YPR163C, strain tif3, stronger effect = lower value 0.997 | S. cerevisiae deletion strains, locus YPR167C, strain met16, stronger effect = lower value 0.977 | S. cerevisiae deletion strains, strain wtn01, stronger effect = lower value 0.969 | S. cerevisiae strains, strain wild type, stronger effect = lower value 0.998

Source: PubChem BioAssay AID1159580 (chemical genetic matrix, 2015)
